{"source": "PubChem BioAssay AID950", "about": "(NMMLSC, 2007)", "note": "The whole screen tested about 190,000 compounds, of which about 120 (0.063%) were called active. Many of the other results were omitted from the sample, so actives are more common in it than they were. A number with no mark means an inactive call. Rule as the data show it: active = inhibition above about 40%; inconclusive = no clear call, values can overlap the other calls; inactive = below that.", "data": [{"target": "Apoptosis regulator Bcl-2 (Homo sapiens) (UniProt P10415)", "sequence (P10415 whole entry, looked up)": "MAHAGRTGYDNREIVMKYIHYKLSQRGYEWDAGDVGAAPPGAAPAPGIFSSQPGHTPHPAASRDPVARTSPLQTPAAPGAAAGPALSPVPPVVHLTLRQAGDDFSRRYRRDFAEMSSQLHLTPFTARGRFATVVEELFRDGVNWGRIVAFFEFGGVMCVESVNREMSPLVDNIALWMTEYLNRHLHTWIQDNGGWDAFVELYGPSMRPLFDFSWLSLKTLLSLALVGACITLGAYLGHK", "assay": "Bcl-2 and Bim peptide interaction disruptors – biochemical, multiplexed, human Bcl-2 family, primary screen (AID 950);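 also: 0% = no compound wells with probe peptide and 100% = reference peptide inhibitor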", "settings": "Bead-based flow cytometry, Bim peptide-Bcl-2 binding; at 10 µM; stronger effect = higher value", "values": [{"compound": "CCN(CC(=O)NCc1cccs1)C(=O)c1ccccc1F", "inhibition": "1%"}, {"compound": "Cc1cc(C)cc(N(CC(=O)NCCSCc2ccco2)S(C)(=O)=O)c1", "inhibition": "-7%"}, {"compound": "Cc1cccc(NC(=S)NCc2ccc3[nH]c4c(c3c2)CCCC4)c1", "inhibition": "2%"}, {"compound": "COCCN(C(=O)C(C)C)c1nnc(-c2ccc(C(C)(C)C)cc2)s1", "inhibition": "-5%"}, {"compound": "O=C(CC(=O)N/N=C\\c1cccc(Cl)c1Cl)NCc1ccccc1", "inhibition": "-2%"}, {"compound": "O=C(CN1CCN(c2ccc(O)cc2)CC1)Nc1cc(S(=O)(=O)N2CCOCC2)ccc1Cl", "inhibition": "0%"}, {"compound": "C=CCOc1ccc(/C=N/NC(=O)C(C)Sc2ccccn2)cc1OCC", "note": "(stereo unspecified)", "inhibition": "-6%"}, {"compound": "COc1ccc2cc(-c3[nH]ncc3CNCCn3nc(C)cc3C)ccc2c1", "inhibition": "-2%"}, {"compound": "Cc1ccc(Cl)cc1NC(=S)N(CCN(C)C)Cc1cccs1", "inhibition": "-4%"}, {"compound": "Cc1sc2c(c1C)c(=O)n(-c1ccccc1)c(=O)n2CC(=O)NCC1CCCO1", "note": "(stereo unspecified)", "inhibition": "1%"}, {"compound": "COc1ccccc1-n1ccnc1SCC(=O)NC(C)(C)C", "inhibition": "-11%"}, {"compound": "CS(=O)(=O)N(Cc1ccccc1Cl)c1ccc(C(=O)NCc2cccnc2)cc1", "inhibition": "-4%"}, {"compound": "Cc1cc(Cl)c(S(=O)(=O)Nc2ccc3c(c2)OCCO3)cc1OCC(N)=O", "inhibition": "-1%"}, {"compound": "CCCNS(=O)(=O)c1ccc(CCC(=O)N2CCCC2)cc1", "inhibition": "-5%"}, {"compound": "O=C(N/N=C/c1ccccn1)c1ccc(S(=O)(=O)N2CCCCCC2)cc1", "inhibition": "0%"}, {"compound": "CCOc1ccc(-c2ccc(SCC(=O)N3CCOCC3)nn2)cc1", "inhibition": "-3%"}, {"compound": "O=C(NCc1ccc(Cl)cc1)NCc1ccc(Cl)cc1", "inhibition": "-4%"}, {"compound": "CCC(NC(=O)c1ccccc1NC(=O)c1ccccc1)C(=O)NNC(=O)CSc1nc2ccccc2o1", "note": "(stereo unspecified)", "inhibition": "-6%"}, {"compound": "COc1ccc(-c2csc(NC(=O)c3ccc(N4C(=O)CCC4=O)cc3)n2)cc1OC", "inhibition": "-4%"}, {"compound": "CNC(=O)c1[nH]cnc1C(=O)N[C@@H](CC(C)C)C(=O)OCc1ccccc1", "inhibition": "-3%"}, {"compound": "Cc1cc(C)c(C2C3=C(Nc4c2c(C)nn4-c2ccccn2)c2ccccc2C3=O)c(C)c1", "note": "(stereo unspecified)", "inhibition": "-2%"}, {"compound": "CN(CC(=O)Nc1ccccc1F)CC(=O)Nc1ccccc1Br", "inhibition": "-5%"}, {"compound": "CCC1CCCCN1S(=O)(=O)Cc1ccccc1Cl", "note": "(stereo unspecified)", "inhibition": "1%"}, {"compound": "COc1cccc(CN(C)CC(=O)NCc2ccccc2Cl)c1OC", "inhibition": "0%"}, {"compound": "CC(Sc1nnnn1C1CCCCC1)C(=O)O", "note": "(stereo unspecified)", "inhibition": "-2%"}, {"compound": "CC(O)c1nc2ccccc2n1Cc1ccc([N+](=O)[O-])cc1", "note": "(stereo unspecified)", "inhibition": "-5%"}, {"compound": "CC1COc2ccccc2N1S(=O)(=O)c1ccccc1", "note": "(stereo unspecified)", "inhibition": "-1%"}, {"compound": "Cc1ccc(-c2nc(C#N)c(NCCCn3ccnc3)o2)cc1", "inhibition": "-2%"}, {"compound": "COc1c(C)cc(C(=O)C2CCCN(S(=O)(=O)c3c(C)noc3C)C2)cc1C", "note": "(stereo unspecified)", "inhibition": "0%"}, {"compound": "COC(=O)c1ccc(-n2cnc3ccccc32)nc1", "inhibition": "-4%"}, {"compound": "O=C(O)CCCCCNc1ncnc2ccc(Br)cc12", "inhibition": "3%"}, {"compound": "COc1cc(COCC(O)CN2CCN(Cc3ccc4c(c3)OCO4)CC2)cc(OC)c1OC", "note": "(stereo unspecified)", "inhibition": "-1%"}, {"compound": "CCc1nnc(NC(=O)CCN(c2ccc(C)cc2)S(=O)(=O)c2ccccc2)s1", "inhibition": "0%"}, {"compound": "CCOC(=O)C1CCCN(C(=O)/C=C/c2ccc(OC)cc2)C1", "note": "(stereo unspecified)", "inhibition": "-3%"}, {"compound": "COc1ccc(N(CC(=O)Nc2ccc(C)cc2C)S(=O)(=O)c2ccccc2[N+](=O)[O-])c(OC)c1", "inhibition": "-1%"}, {"compound": "COC(=O)c1c(NC(=O)CN2CCN(S(=O)(=O)c3ccccc3[N+](=O)[O-])CC2)sc2c1CCC(C)C2", "note": "(stereo unspecified)", "inhibition": "2%"}, {"compound": "O=C(NCc1ccncc1)C(=O)NCc1ccco1", "inhibition": "-1%"}, {"compound": "CC(=O)N1CC(C)c2scc(C)[n+]2-c2ccccc21", "note": "(stereo unspecified)", "inhibition": "2%"}, {"compound": "Oc1ccc(/C=N/N(Cc2ccccc2)c2ccccc2)cc1", "inhibition": "-9%"}, {"compound": "COc1ccc(Cl)cc1NC(=O)COC(=O)C(CC(C)C)N1C(=O)C2CC=CCC2C1=O", "note": "(stereo unspecified)", "inhibition": "-9%"}, {"compound": "CC1CN(S(=O)(=O)c2ccc(C(=O)Nc3sccc3C(N)=O)cc2)CC(C)O1", "note": "(stereo unspecified)", "inhibition": "1%"}, {"compound": "CCCn1c(C)cc(/C=C(\\C#N)C(=O)OCC(=O)Nc2cc(OC)c(OC)c(OC)c2)c1C", "inhibition": "-6%"}, {"compound": "O=C(NN1C(=O)C2C3C=CC(C3)C2C1=O)c1ccco1", "note": "(stereo unspecified)", "inhibition": "-4%"}, {"compound": "CCOC(=O)Cn1nnnc1C", "inhibition": "-3%"}, {"compound": "Cc1ccnc(NC(=O)C(C)N2C(=O)c3ccccc3C2=O)c1", "note": "(stereo unspecified)", "inhibition": "0%"}, {"compound": "CCOc1cc(/C=C2/C(=N)N3OC(C)=CC3=NC2=O)ccc1OC", "inhibition": "2%"}, {"compound": "CC(=O)Nc1ccc(OC(=O)COc2ccc(Br)cc2)cc1", "inhibition": "0%"}, {"compound": "CCOc1ccc2c(=O)c(-c3ccc4c(c3)OCCCO4)c(C)oc2c1", "inhibition": "-3%"}, {"compound": "Fc1cccc(Cc2noc(CN3CCN(c4cnccn4)CC3)n2)c1", "inhibition": "0%"}, {"compound": "CCOC(=O)C1CCN(c2ncnc3c2c(-c2ccccc2)cn3-c2ccc(C)cc2)CC1", "inhibition": "-5%"}, {"compound": "CN(C)CCOCCOc1ccc(Cl)c2ccccc12", "inhibition": "-7%"}, {"compound": "CCOn1c(=O)c(=O)n(O)c2ccccc21", "inhibition": "-1%"}, {"compound": "CCCCC(=O)NCc1ccc(F)cc1", "inhibition": "0%"}, {"compound": "C/C(CC(=O)Nc1ccc(C)cc1C)=N\\NC(=O)C(C)C", "inhibition": "0%"}, {"compound": "COc1cccc(NC(=O)NCc2ccc(F)cc2)c1", "inhibition": "0%"}, {"compound": "CCOC(=O)COc1ccc([N+](=O)[O-])cc1", "inhibition": "-1%"}, {"compound": "Cc1ccc(NC(=O)N2CCSc3ccccc32)cc1", "inhibition": "-1%"}, {"compound": "CCOC(=O)c1sc(NC(=O)CSc2nc(O)c(Cc3ccccc3)c(=O)[nH]2)nc1C", "inhibition": "0%"}, {"compound": "COc1ccc(C[C@H]2CN3C(=NC[C@H]3C)N2CCNC(=O)CCC2CCCCC2)cc1", "inhibition": "0%"}, {"compound": "N/C(=N\\OC(=O)c1ccc([N+](=O)[O-])cc1)c1ccccn1", "inhibition": "-3%"}, {"compound": "COc1cccc(CNC(=O)CCC2CCCN(C(=O)c3cc(C)[nH]n3)C2)c1", "note": "(stereo unspecified)", "inhibition": "-4%"}, {"compound": "CN(C)c1ccc(/C=N\\S(=O)(=O)c2ccccc2)cc1", "inhibition": "2%"}, {"compound": "COc1ccc(/C=C/C(=O)OCC(=O)NCc2cccs2)cc1OC", "inhibition": "0%"}, {"compound": "CCN(CC)CCCNC(=O)Cn1cnc2sc(C)c(S(=O)(=O)N3CCN(c4ncccn4)CC3)c2c1=O", "inhibition": "-3%"}, {"compound": "CCn1c(=O)cc(SCC(=O)NCCC2=CCCCC2)c2ccccc21", "inhibition": "8%"}, {"compound": "Cc1ccc(NC(=O)CCC(=O)N/N=C/c2ccco2)c(C)c1", "inhibition": "-6%"}, {"compound": "C/C(=N\\NC(=O)c1cccnc1)c1ccc(-n2ccnc2)cc1", "inhibition": "-4%"}, {"compound": "Cn1c(=N)n(CC(O)c2cccs2)c2ccccc21", "note": "(stereo unspecified)", "inhibition": "-1%"}, {"compound": "CCCc1cc(=O)[nH]c(SCc2cc(=O)oc3c(C)c(C)ccc23)n1", "inhibition": "-3%"}, {"compound": "CN(NC(=O)C1CC(=O)N(c2ccccc2)C1)C1=NS(=O)(=O)c2ccccc21", "note": "(stereo unspecified)", "inhibition": "-2%"}, {"compound": "COCCOC(=O)c1c(C)oc2cc(Br)c(OCC(N)=O)cc12", "inhibition": "0%"}, {"compound": "CCCCCNC(=O)c1cccnc1SCC(=O)Nc1ccccc1OC", "inhibition": "-2%"}, {"compound": "COc1ccc(/C(C)=N/Nc2cc(C(F)(F)F)ccc2Cl)c(OC)c1", "inhibition": "2%"}, {"compound": "Nc1nnc(SCn2nnc3ccccc3c2=O)s1", "inhibition": "-5%"}, {"compound": "CC(=O)c1c(C)[nH]c(C(=O)OCC(=O)NCCC(C)C)c1C", "inhibition": "-3%"}, {"compound": "Cc1ccc(C(NC(=O)N2CCCC2)C(Cl)(Cl)Cl)cc1F", "note": "(stereo unspecified)", "inhibition": "-1%"}, {"compound": "O=C(Cc1ccc([N+](=O)[O-])cc1)N/N=C/c1ccco1", "inhibition": "-4%"}, {"compound": "CC1CCN(C(=S)c2cccc(O)c2)CC1", "inhibition": "-5%"}, {"compound": "COC(=O)C1=C(C)N(C)C(=S)NC1c1cc(OC)ccc1OC", "note": "(stereo unspecified)", "inhibition": "-5%"}, {"compound": "CC12CN(NC(=O)c3ccc(Cl)cc3)C3(C#N)CC1CCC23C", "note": "(stereo unspecified)", "inhibition": "0%"}, {"compound": "Cc1cc(Cl)c(S(=O)(=O)NCC2CCCO2)cc1OCC(N)=O", "note": "(stereo unspecified)", "inhibition": "79% (active)"}, {"compound": "COc1ccc(C(=O)C[n+]2ccc(N)c(C)c2C)cc1", "inhibition": "-1%"}, {"compound": "CCc1ccc(C2N3CC4([N+](=O)[O-])CN2CC([N+](=O)[O-])(C3)C4(C)C)cc1", "note": "(stereo unspecified)", "inhibition": "-9%"}, {"compound": "COc1cc([N+](=O)[O-])ccc1NC(=S)N1CCN(c2ccccn2)CC1", "inhibition": "0%"}, {"compound": "CC(=O)c1cc(C#N)c(N2CC(C)OC(C)C2)nc1C", "note": "(stereo unspecified)", "inhibition": "-4%"}, {"compound": "CCOC(=O)CNC(=O)/C=C/c1c(Cl)cccc1Cl", "inhibition": "4%"}, {"compound": "O=C(CC1CCCCC1)NCc1ccco1", "inhibition": "-4%"}, {"compound": "O=C(N/N=C1\\CCSC1)c1cc(Cl)ccc1O", "inhibition": "3%"}, {"compound": "CCN1CCc2nc(NC(=O)c3cc(F)c(F)cc3Cl)sc2C1", "inhibition": "-5%"}, {"compound": "O=C(Nc1cccc(F)c1)N1C2CCC1CC(O)(c1cccnc1)C2", "note": "(stereo unspecified)", "inhibition": "0%"}, {"compound": "CCOC(=O)N1CCN(Cc2nc(Cc3cccc(C(F)(F)F)c3)no2)CC1", "inhibition": "-6%"}, {"compound": "Clc1ccc(CSc2nnc(/C=C/c3ccccc3)o2)c(Cl)c1", "inhibition": "-8%"}, {"compound": "CCc1nnc(NC(=O)CSc2nnnn2-c2cccc(C(C)=O)c2)s1", "inhibition": "-2%"}, {"compound": "O=C(c1cccc(S(=O)(=O)N2CCCC2)c1)N(Cc1ccco1)C1CCS(=O)(=O)C1", "note": "(stereo unspecified)", "inhibition": "-3%"}, {"compound": "COc1cc(NC(=O)c2ccccc2NS(=O)(=O)c2ccc(Cl)s2)cc(OC)c1", "inhibition": "12%"}, {"compound": "Cn1ncc(N2CCN(S(=O)(=O)c3ccc(Br)cc3)CC2)c(Cl)c1=O", "inhibition": "-9%"}, {"compound": "CC(C)CNC(=S)NC(=O)c1ccc(Cl)cc1", "inhibition": "0%"}, {"compound": "CCOc1ccc(NC(=O)COc2ccc(C(=O)NC3CCCc4ccccc43)cc2OC)cc1", "note": "(stereo unspecified)", "inhibition": "-6%"}, {"compound": "O=C(Nc1ccccc1C(=O)N1CCCCCC1)c1ccccc1Cl", "inhibition": "-4%"}, {"compound": "CC1(C)CC(=O)C(C2c3ccccc3S(=O)(=O)c3ccccc32)C(=O)C1", "inhibition": "0%"}, {"compound": "CC(C)c1ccc(C2C(C#N)=C(N)Oc3c2oc(CO)cc3=O)cc1", "note": "(stereo unspecified)", "inhibition": "-2%"}, {"compound": "Cc1ccc(OC(=O)CCC(=O)Nc2ccc(Br)cc2)cc1", "inhibition": "0%"}, {"compound": "Cc1cc(NC(=O)CSCc2ccccc2C)no1", "inhibition": "-1%"}, {"compound": "O=C(O)Cc1ccc(NCc2ccccc2Cl)cc1", "inhibition": "-3%"}, {"compound": "O=C(C1CCCO1)N(c1ccc(F)cc1)C1C=CS(=O)(=O)C1", "note": "(stereo unspecified)", "inhibition": "-2%"}, {"compound": "O=C(CN1CCN(c2ncccn2)CC1)Nc1ccccc1C(F)(F)F", "inhibition": "-2%"}]}]}
